Pol iota inh – blocks human DNA polymerase iota activity | Q9UNA4 | Pol iota fluorescent replication assay, 10 min | Potency, µM (top dose mostly 115 µM), actives largely listed as inhibitors | 390,000 compounds, 1% hits
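Fluorescent replication assay read twice, at 0 min and 10 min after adding 50 nM (final) substrate. Enzyme (10 nM) and compounds were first incubated 15 min at room temperature; enzyme-free buffer wells were negative controls.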
WRN inhibitor – inhibitors of human WRN helicase | WRN helicase unwinding, fluorescent forked duplex, kinetic | Potency, µM (top dose mostly 114 µM), hits mostly inhibitors | 360,000 compounds, 0.46% hits | AID 651768; note: nearly all actives have a fitted effect of over 55% in size
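Primary qHTS, 1536-well format. 20 nM WRN + compound, 15 min RT; start with 100 nM forked fluorophore/quencher duplex, 2 mM ATP (final); kinetic read ex 525/em 598 nm.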
FEN1 inhibitor – blocks human flap endonuclease 1; 390,000 compounds, 0.35% hits; Recombinant FEN1 flap cleavage, fluorescence, 15 min; P39748; Potency, µM (highest dose often 114 µM), most hits filed as inhibitors; note: nearly all actives have a fitted effect of over 65% in size
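Concentration–response screening of FEN1 (10 nM): 15 min compound preincubation at room temperature, reaction started with 50 nM substrate and read at 0 and 15 min. Corrected, normalized data were fitted by a four-parameter Hill equation.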
Pol beta inh – DNA polymerase beta (human) inhibition. P06746. Potency, µM (series often up to 114 µM), hits mostly inhibitors. AID 485314. 340,000 compounds, 1.3% hits. Pol beta primer extension/strand displacement, fluorescence kinetic
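10 nM enzyme + cpd, 15 min RT; start with substrate 50 nM final; read 0 min and after 10 min RT. Corrected, normalized data; 4-parameter Hill curve fit.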
Pol kappa inh – blocks human DNA polymerase kappa activity | Q9UBT6 | Potency, µM (titrated, usually from 107 µM), most hits filed as inhibitors | 400,000 compounds, 0.53% hits | AID 588579 | purified Pol kappa, fluorescent DNA synthesis assay, 10 min
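Kinetic fluorescence screen: compound preincubated 15 min RT with 10 nM enzyme; 50 nM substrate (final) initiates; reads at 0/10 min.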
Pol eta inh – blocks human DNA polymerase eta activity | Q9Y253 | recombinant Pol eta, fluorescent DNA replication assay | Potency, µM (doses to about 114 µM), actives largely listed as inhibitors | 390,000 compounds, 1.2% hits | AID 588591
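Pol eta at 10 nM preincubated with compounds 15 min at room temperature; reaction started with fluorescent substrate (50 nM final) and read kinetically at 0 and 10 min.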
Hits are given with their value; - = inactive; ? = inconclusive; . = not tested or not shown; [ ] = dose if it differs, or a comment. Shown are actives, neighbours in structure and some others; about 2.4% of the full set was active somewhere. Calls come from the whole dose curve; as a rule, active = well fitted curve in the direction sought with a large enough effect; inconclusive = small, poorly fitted or top-dose-only effect, or another doubt; inactive = no such curve, though single readings can be large; an effect the other way counts as inactive or inconclusive.

SMILES | Pol iota inh | WRN inhibitor | FEN1 inhibitor | Pol beta inh | Pol kappa inh | Pol eta inh
CC(/C=N/n1c(-c2ccccc2)n[nH]c1=S)=C\c1ccco1 | - | - | - | ? | - | ?
COc1ccc(C=NNc2ccc(S(=O)(=O)Nc3ccccc3C(=O)O)cc2[N+](=O)[O-])c(OC)c1 | ? | ? | 22µM | . | ? | 50µM
O=C(c1cc(C(F)(F)F)cc(C(F)(F)F)c1)N1CCC2(CC1)CCN(c1ccccn1)CC2 | . | . | . | . | - | .
COc1cc2c(NC3CCN(C)CC3)nc(N3CCCN(C)CC3)nc2cc1OCCN(C)C | ? | . | 25.1µM | . | - | .
Cc1c(NC(=O)NC(=O)c2ccc(F)cc2)c(=O)n(-c2ccccc2)n1C | - | - | - | - | - | -
O=c1c(O)c(-c2ccccc2O)oc2cc(O)cc(O)c12 | . | . | . | . | - | .
Cc1ccc2nc(N3C(=O)C(O)=C(C(=O)c4ccc(C)o4)C3c3ccco3)sc2c1 (stereo not given) | ? | - | - | . | - | ?
O=C(Cc1ccc(Br)cc1)NO | - | . | - | . | - | .
CCOc1cccc(=O)c2c(C)n(Cc3ccccc3)c(C)c12 | - | - | - | ? | - | -
CC[C@H](C)[C@H](NC(=O)[C@H](Cc1ccccc1)NC(=O)[C@H](CC(C)C)NC(=O)[C@H](CCSC)NC(=O)[C@H](CCC(=O)O)NC(=O)[C@H](CCC(=O)O)NC(=O)[C@H](CC(=O)O)NC(=O)[C@H](CO)NC(=O)[C@@H]1CCCN1C(=O)[C@H](CCCCN)NC(=O)[C@@H](N)[C@@H](C)O)C(=O)N[C@@H](Cc1ccc(O)cc1)C(=O)NCC(=O)N[C@@H](Cc1cnc[nH]1)C(=O)N[C@@H](Cc1ccc(O)cc1)C(=O)N[C@@H](CCCCN)C(=O)N[C@@H](CCC(N)=O)C(=O)N[C@@H](C)C(=O)N[C@H](C(=O)N[C@H](C(=O)NCC(=O)N[C@@H](CC(=O)O)C(=O)N[C@H](C(=O)N[C@@H](CC(N)=O)C(=O)N[C@H](C(=O)N[C@@H](CCC(=O)O)C(=O)N[C@@H](CCCNC(=N)N)C(=O)N1CCC[C@H]1C(=O)NCC(=O)N[C@@H](CCSC)C(=O)N[C@@H](CC(C)C)C(=O)N[C@@H](CC(=O)O)C(=O)N[C@@H](Cc1ccccc1)C(=O)N[C@H](C(=O)O)[C@@H](C)O)[C@@H](C)O)[C@@H](C)CC)C(C)C)[C@@H](C)O | . | . | . | . | - | .
CCOC(=O)Cc1cc(=O)n2[nH]c(C)c(-c3ccccc3)c2n1 | ? | - | - | ? | ? | -
CCOC(=O)c1cccc(NC(=O)CN2C(=O)CC(C)(C)Sc3ccccc32)c1 | - | . | - | - | - | -
COc1cccc(NS(=O)(=O)c2ccc3[nH]cc(C(=O)N(C)Cc4ccco4)c(=O)c3c2)c1 | 79µM | - | - | ? | ? | ?
COc1cccc(OCC(O)CN2CCC(CN3C(=O)c4cccc5cccc(c45)C3=O)CC2)c1 (stereo not given) | - | - | 28µM | - | - | -
Cc1ccc(C(=O)N/N=C/c2cccc(OC(=O)/C=C/c3ccco3)c2)cn1 | ? | - | - | 20µM | - | ?
CCC(Sc1ncc(S(=O)(=O)c2ccc(C)cc2)c(=O)[nH]1)C(=O)Nc1cc(C)ccc1C (stereo not given) | ? | . | - | 25µM | - | -
COc1ccc(NC(=O)CCc2nnc3ccc(NCc4ccc5c(c4)OCO5)nn23)cc1 | 45µM | -[11.6 µM] | - | ? | - | -
Cc1nnc(NC(=O)c2cccc(S(=O)(=O)N3CCc4ccccc43)c2)s1 | - | - | - | - | - | -
Cc1cc2ccccc2cc1C(=O)c1ccccc1 | - | - | - | . | - | -
COc1ccc2[nH]c3nc(SCc4nnc(-c5ccccc5)o4)nnc3c2c1 | - | - | - | 22µM | - | -
COc1ccc(-n2c(C)c3c(OC)cccc(=O)c3c2C)cc1 | - | - | - | - | - | ?
COc1cc(NS(=O)(=O)c2ccc(NC(=S)NC(=O)/C=C/c3ccc(F)cc3)cc2)ncn1 | - | - | - | - | - | -
CCCCCC(=O)Cc1cc(O)cc2c1C(=O)Oc1cc(O)c(C(=O)O)c(CCCCC)c1O2 | 70.8µM | 44.7µM | ? | 44.7µM | 79.4µM | 17.8µM
Clc1ccc2c(N/N=C/c3ccccc3Br)ccnc2c1 | - | ? | - | 22.4µM | - | -
Cc1cccc(CNc2ncncc2-c2cccc(NS(C)(=O)=O)c2)c1 | . | . | . | . | - | .
SMILES | Pol iota inh | WRN inhibitor | FEN1 inhibitor | Pol beta inh | Pol kappa inh | Pol eta inh
O=C(Nc1ccc(F)cc1F)c1ccc2c(O)c(S(=O)(=O)c3ccc(Cl)cc3)c(=O)[nH]c2c1 | - | . | - | - | - | -
C#CC(C)OC(=O)Nc1cccc(Cl)c1 (stereo not given) | . | . | . | . | - | .
O=C(CN1C(=O)NC2(CCCCC2)C1=O)Nc1ccccc1Cl | 89µM | - | - | - | - | -
CCOC(=O)Cc1cc(=O)n(-c2nc3ccccc3s2)[nH]1 | 89µM | - | - | 45µM | 79µM | ?
COc1ccc(-c2c(C)c3ccc(O)cc3oc2=O)cc1OC | - | - | - | - | - | -
COc1cc2c[n+](C)c3c4ccccc4ccc3c2cc1OC | ? | - | 6.3µM | . | 32µM | ?
CCOC(=O)c1ccccc1NC(=O)CN1CCCN(Cc2cccc(Cl)c2)S1(=O)=O | - | . | - | - | - | -
COc1ncc2nc(-c3cc(F)cc(F)c3)c(=O)n(CCC#N)c2n1 | . | . | . | . | - | .
